Bcl-xL primary – inhibitors of human Bcl-xL, primary screen, biochemical, fluorescence polarization, HTS; AID 2129, 2009; 0.7% of 320,000 active; inhibition, % at 10.9 µM; Bcl-2-like protein 1 (Homo sapiens), Q07817; GST-Bcl-xL / FITC-Bim BH3 peptide fluorescence polarization;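 active means inhibition above the mean of all tested compounds plus 3 SD, cutoff set per campaign, cut at about 30% in these data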;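 further: 0% = DMSO wells and 100% = unlabeled Bim-BH3 peptide competitor; inhibitors lower millipolarization by displacing the labeled peptide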
Target sequence (Q07817 whole entry, looked up): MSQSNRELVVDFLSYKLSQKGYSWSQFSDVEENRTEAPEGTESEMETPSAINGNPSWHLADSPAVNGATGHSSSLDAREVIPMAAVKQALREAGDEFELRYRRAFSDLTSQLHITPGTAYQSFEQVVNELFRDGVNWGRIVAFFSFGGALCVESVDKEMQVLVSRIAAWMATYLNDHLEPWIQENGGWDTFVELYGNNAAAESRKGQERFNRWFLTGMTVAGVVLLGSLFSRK
MCL1-BIM inh – inhibitors of MCL1 binding to BIM-BH3, primary screen, biochemical, fluorescence polarization; Induced myeloid leukemia cell differentiation protein Mcl-1 (Homo sapiens), Q07820; GST-MCL1 / FITC-Bim-BH3 fluorescence polarization; inhibition, % at 10.9 µM; 0.68% of 320,000 active; AID 2057, 2009;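 active means inhibition above the mean inhibition of all tested compounds plus 3 SD, set per campaign, cut at about 40% in these data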;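 further: 0% = DMSO wells and 100% = unlabeled Bim-BH3 peptide control; higher means more loss of mP so more displacement of Bim peptide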
Target sequence (Q07820 whole entry, looked up): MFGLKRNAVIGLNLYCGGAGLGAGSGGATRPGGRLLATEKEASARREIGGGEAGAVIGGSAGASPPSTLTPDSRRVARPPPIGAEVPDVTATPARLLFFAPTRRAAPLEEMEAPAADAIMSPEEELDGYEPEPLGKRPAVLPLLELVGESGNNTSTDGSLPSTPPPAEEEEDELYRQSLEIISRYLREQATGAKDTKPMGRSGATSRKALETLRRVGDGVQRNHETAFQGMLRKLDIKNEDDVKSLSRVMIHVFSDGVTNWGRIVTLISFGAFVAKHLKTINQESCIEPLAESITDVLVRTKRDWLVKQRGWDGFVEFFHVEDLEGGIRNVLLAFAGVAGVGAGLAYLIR
Keap1-Nrf2 PPI – Keap1-Nrf2 protein-protein interaction inhibitors, primary screen, biochemical, fluorescence polarization, single point; Keap1 Kelch-Nrf2 peptide fluorescence polarization, 1536-well; inhibition, % at 9.4 µM; 0.15% of 340,000 active; in the data active means inhibition above about 12%;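 further: human Keap1 Kelch domain with fluorescein labeled Nrf2 9mer peptide probe; 0% = neutral control wells and 100% = peptide positive control; higher means more block of Keap1 binding to Nrf2 peptide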
C-LANA FP – inhibitors of KSHV C-LANA binding to DNA, primary screen, biochemical, fluorescence polarization, FAM-LBS DNA, MBP-C-LANA, single point; inhibition, % at 9 µM; 0.078% of 340,000 active; Kaposi's sarcoma herpesvirus LANA C-terminal domain (residues 932-1162) DNA binding;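 active means highest replicate inhibition at or above 60% at 9 µM, even if other replicates fall short; inactive means all replicates below 60% inhibition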;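 further: 0% = neutral control wells and 100% = 4 µM acridine orange control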
GLD-1 TGE inh – GLD-1/TGE RNA complex disruptors, primary screen, biochemical, fluorescence polarization; purified GLD-1 + fluorescein TGE RNA; Female germline-specific tumor suppressor gld-1 (Caenorhabditis elegans), Q17339; AID 2280, 2010; inhibition, % at 5.96 µM; 0.44% of 320,000 active;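 active means percent inhibition above a per-plate cutoff, the plate mean of test compounds plus 3 SD, cut at about 30% in these data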;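 further: 0% = DMSO wells with GLD-1 and probe and 100% = wells lacking GLD-1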
E coli Lon inh – inhibitors of E. coli Lon protease, primary screen, biochemical, fluorescence polarization. 0.42% of 360,000 active. purified E. coli Lon protease. inhibition, % at 7.94 µM. AID 602123, 2011; in the data active means inhibition above about 13%, passing the limit was not always enough;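 further: 0% = enzyme with probe and DMSO and 100% = no enzyme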
Bcl-xL conf – Bcl-xL inhibitors blocking Bim BH3 binding, confirmation, counter-screen for MCL1 inhibitor project, biochemical, fluorescence polarization. shares compounds with MCL1-BIM inh. GST-Bcl-xL / FITC-Bim BH3 peptide FP binding. inhibition, % at 10.9 µM. 54% of 1,700 active;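 active means inhibition above a cutoff equal to the mean inhibition of all tested compounds plus 3 SD, cut at about 30% in these data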;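 further: 0% = DMSO wells and 100% = unlabeled Bim BH3 control peptide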
MCL1 BIM confirm – inhibitors of MCL1 binding to BIM-BH3, confirmation, biochemical, fluorescence polarization, triplicate; inhibition, % at 10.9 µM; shares compounds with MCL1-BIM inh; 61% of 1,700 active; GST-MCL1 / FITC-Bim-BH3 fluorescence polarization;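 active means inhibition above the average of all tested compounds plus 3 SD, cut at about 40% in these data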;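 further: 0% = DMSO wells and 100% = unlabeled Bim-BH3 control peptide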
GLD-1 TGE cf – GLD-1/TGE RNA binding inhibitors, retest, confirmation, biochemical, fluorescence polarization, triplicate; shares compounds with GLD-1 TGE inh; inhibition, % at 5.96 µM; GLD-1/FL-TGE RNA fluorescence polarization; AID 2459, 2010; 10% of 550 active;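 active means average inhibition across triplicates above the hit cutoff set in the primary screen, cut at about 32% in these data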;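 further: 0% = GLD-1 with RNA probe and DMSO and 100% = wells lacking GLD-1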
Keap1 Kelch bind – Keap1 Kelch domain binders by thermal stabilisation, dose response, biophysical, thermal shift, RT-PCR instrument, cherry-pick; shares compounds with Keap1-Nrf2 PPI; delta Tm; active compounds read high; max delta Tm, degrees C; 8% of 400 active; AID 651823, 2012; in the data active means max delta Tm above about 0.48 degrees C
Dye-only ctr – Sypro Orange dye melt without protein, dose response, artefact control for Keap1-Nrf2 interaction inhibitor project, biochemical, thermal shift counterscreen, cherry-pick; shares compounds with Keap1-Nrf2 PPI; delta Tm, degrees C (concentration not given with the values); AID 651858, 2012; 140 tested, under 10 active; Sypro Orange dye-only thermal melt, no protein, delta Tm; top dose 26 µM;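 active means at highest dose tested, delta Tm positive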
eLon confirm – E. coli Lon protease inhibitor retest, confirmation, biochemical, fluorescence polarization | purified E. coli Lon | shares compounds with E coli Lon inh | 31% of 1,400 active | inhibition, % at 7.94 µM | AID 602230, 2012; in the data active means inhibition above about 16%;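 further: 0% = enzyme with probe and DMSO and 100% = no enzyme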
* marks the source's active call; other numbers are inactive results; x = not tested or not shown; + = active, no number. Rows were chosen to be rich in hits. Some 1.3% of all compounds tested hit in one or more screens of this group.

SMILES | Bcl-xL primary | MCL1-BIM inh | Keap1-Nrf2 PPI | C-LANA FP | GLD-1 TGE inh | E coli Lon inh | GLD-1 TGE cf | others
CCC(CNc1cc(OC)cc2cccnc12)NC1CCCCC1 (stereo unspecified) | + | + | 17* | 15 | 33* | 71 | -6 | Bcl-xL conf=50*;MCL1 BIM confirm=62*;Keap1 Kelch bind=0.03;Dye-only ctr=-27
O=C1CCCC2=C1C(c1cccs1)Nc1ccc3ncccc3c12 (stereo unspecified) | 5 | 13 | -1 | 0 | 4 | -12 | x
COc1ccc(NC(=O)CSc2ccc3c4c(cccc24)C(=O)c2ccccc2-3)cc1 | 15 | -6 | -1 | 1 | -17 | -36 | x
Cc1cc(-c2ccccc2)[nH]c(=O)c1C#N | 2 | -4 | -8 | 1 | 2 | -10 | x
CC1=C(C(=O)N2CCOCC2)CC(CC(=O)NCc2cccc3ccccc23)C(=O)N1Cc1ccc(C(C)(C)C)cc1 (stereo unspecified) | x | x | x | x | x | -6 | x
N#Cc1cccc(NC(=O)CSc2ccc3c4c(cccc24)C(=O)c2ccccc2-3)c1 | 73* | 75* | 2 | 3 | 61* | 22* | x | Bcl-xL conf=185*;MCL1 BIM confirm=183*;eLon confirm=94*
Cn1nc(C(C)(C)C)cc1N1C(=O)CCC1(C)C(=O)NC1CCCC1 (stereo unspecified) | x | x | x | x | x | 2 | x
COc1ccc2[nH]c(C)c(CCN(Cc3cccs3)C(=S)Nc3ccccc3)c2c1 | 79* | 88* | 9 | 8 | 46* | 68* | 11 | Bcl-xL conf=38*;MCL1 BIM confirm=59*;eLon confirm=22*
CCOc1cc(/C=C2\CCCc3c2nc2ccccc2c3C(=O)O)ccc1OC | 143* | 166* | 2 | 3 | 145* | 115* | x | Bcl-xL conf=15;MCL1 BIM confirm=12;eLon confirm=66*
O=Cc1ccc2noc(-c3ccc(F)cc3)c2c1 | 101* | 106* | -12 | 9 | 103* | 20* | x | Bcl-xL conf=123*;MCL1 BIM confirm=163*;eLon confirm=110*
COc1ccc(NC(=O)c2cc(=O)c3ccccc3o2)cn1 | 44* | 48* | 3 | 3 | 41* | 10 | 20
Cn1nc([N+](=O)[O-])c(C(C#N)c2nc3ccccc3n2C)c(Cl)c1=O (stereo unspecified) | 79* | 91* | 4 | 10 | 51* | 22* | x | Bcl-xL conf=84*;MCL1 BIM confirm=90*;eLon confirm=33*
COc1ccc(CN2CCN(c3ccccc3OC)CC2)c(OC)c1 | 1 | 2 | 3 | -1 | -2 | 1 | x
C=CCNC(=O)/C(C#N)=C/c1c(N2CCN(c3ccc(OC)cc3)CC2)nc2c(C)cccn2c1=O | 5 | 10 | 1 | 2 | 33* | 2 | -8
COc1ccc2c(c1)c1nc3ccccc3nc1n2Cc1ccc(OC)c(OC)c1 | 50* | 55* | 2 | 8 | 52* | 97* | x | Bcl-xL conf=60*;MCL1 BIM confirm=62*;eLon confirm=12
CCN1C(=O)/C(=C2/C=Cc3cc(C)ccc3N2CC)N(C)C1=S | -6 | 9 | 0 | 1 | -2 | 4 | x
COc1ccccc1N1C(=O)c2cccc3c(N(C)CCO)ccc(c23)C1=O | 183* | + | 10 | 48 | 172* | 176* | x | Bcl-xL conf=128*;MCL1 BIM confirm=152*;eLon confirm=76*
O=C(N/N=C/c1cc(Br)c(Br)o1)c1cccnc1 | 94* | 126* | 0 | 11 | 40* | 27* | 3 | Bcl-xL conf=34*;MCL1 BIM confirm=44*;eLon confirm=6
CC(=O)c1c2c3c(c(Br)ccc3n(C)c1=O)C(=O)c1ccccc1-2 | 67* | 64* | 3 | 5 | 57* | 50* | x | Bcl-xL conf=42*;MCL1 BIM confirm=43*;eLon confirm=21*
COc1ccc(C(=O)OCC(=O)Nc2ccc(F)cc2F)cc1OC | 3 | -3 | -1 | 1 | 1 | -12 | x
CN(C)c1ccc(N/C(N)=N/c2nc(C(F)(F)F)cc(C(F)(F)F)n2)cc1 | 3 | 2 | 5 | 2 | 1 | -2 | x
O=C1/C(=C/c2cccs2)SC(=S)N1NS(=O)(=O)c1ccccc1 | 6 | 11 | -4 | 0 | -11 | 6 | x
CC(=O)N/N=C/c1cc(C(C)(C)C)cc(/C=N/NC(C)=O)c1O | 94* | 89* | 8 | 8 | 156* | 41* | x | Bcl-xL conf=86*;MCL1 BIM confirm=115*;eLon confirm=75*
N#CC1=C(N)Oc2c(oc(CO)cc2=O)C1c1ccccc1[N+](=O)[O-] (stereo unspecified) | 38* | 37 | x | x | 37* | 13 | 26
NC(=O)[C@@H]1CCCN1Cc1c(C(=O)N2CCN(C3CCCCC3)CC2)nc2ccccn12 | 25 | 20 | 6 | 1 | 13 | -3 | x
SMILES | Bcl-xL primary | MCL1-BIM inh | Keap1-Nrf2 PPI | C-LANA FP | GLD-1 TGE inh | E coli Lon inh | GLD-1 TGE cf | others
COc1ccc(NC(=O)Nc2ccc3c(c2)C(=O)N([C@@H](C)CO)C[C@@H](C)[C@@H](CN(C)S(=O)(=O)c2cccs2)O3)cc1 | x | x | 0 | 1 | 1 | 12 | x
CN(CCc1ccccc1)C1CCCN(S(=O)(=O)N(C)C)C1 (stereo unspecified) | -2 | 9 | -5 | 1 | 65* | 0 | 0
C/C=C(\C)C(=O)Nc1cccc(C2=NOC3(C2)C[C@@H](C(N)=O)N(C(=O)/C(C)=C/C)C3)c1 (stereo partly specified) | 7 | 6 | 4 | 2 | 1 | 0 | x
O=C(O)c1ccccc1C1=Nc2ccc(O)cc2Oc2cc(O)ccc21 | 167* | 196* | 70* | 111* | 135* | 78* | x | Bcl-xL conf=142*;MCL1 BIM confirm=178*;Keap1 Kelch bind=-0.06;Dye-only ctr=-27;eLon confirm=97*
CCN1C(=O)c2cccc3c(N)ccc(c23)C1=O | + | + | 38* | 38 | + | + | x | Bcl-xL conf=+;MCL1 BIM confirm=+;Keap1 Kelch bind=-0.2;eLon confirm=+
CCCCn1c(N)c(N(CC(C)C)C(=O)CSCc2c(C)noc2C)c(=O)[nH]c1=O | 7 | 5 | 3 | 0 | 5 | -13 | x
COc1cc(C(O)c2nc(-c3ccccc3OC)cs2)ccc1F (stereo unspecified) | x | x | x | x | x | -7 | x

Source: PubChem
